Measurements: the supplement of paper PMC12645437, “Orthogonal IMiD-Degron Pairs Induce Selective Protein Degradation in Cells” (ACS Chemical Biology, 2025)
Over roughly 8,300 sequences, “log2 fold change of degron read counts, EGFP-low vs EGFP+ sorted cells (limma voom), compound-induced degradation” has its median near -1.1; the highest 2% begin near 3.2. Only a selection was taken, and the highest values are over-represented in it overall.

T1: CRBN, Q96SW2
T1 chain: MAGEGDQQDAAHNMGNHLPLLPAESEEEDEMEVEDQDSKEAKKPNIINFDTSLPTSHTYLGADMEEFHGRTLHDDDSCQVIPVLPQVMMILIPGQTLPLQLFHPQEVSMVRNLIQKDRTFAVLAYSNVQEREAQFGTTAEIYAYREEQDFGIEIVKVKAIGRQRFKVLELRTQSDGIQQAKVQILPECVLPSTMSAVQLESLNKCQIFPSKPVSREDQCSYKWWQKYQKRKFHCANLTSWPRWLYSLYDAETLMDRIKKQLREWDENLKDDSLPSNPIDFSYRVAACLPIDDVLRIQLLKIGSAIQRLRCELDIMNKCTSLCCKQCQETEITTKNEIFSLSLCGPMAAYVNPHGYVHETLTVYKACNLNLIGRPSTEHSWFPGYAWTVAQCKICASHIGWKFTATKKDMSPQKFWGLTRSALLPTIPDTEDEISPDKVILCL

B1: 46F_47V_49D_50V_52G_53A_54G_55F_67L_, Q9UKT9 (peptide)
chain: FVCDVCGAGFTQKGNLLRHIKL
B2: 46F_47E_49D_50Q_52G_53A_54L_55F_67L_, Q9UKT9 (peptide)
chain: FECDQCGALFTQKGNLLRHIKL
B3: 46F_47D_49N_50V_52G_53A_54F_55F_67L_, Q9UKT9 (peptide)
chain: FDCNVCGAFFTQKGNLLRHIKL
B4: 46F_47R_49E_50I_52G_53A_54H_55F_67L_, Q9UKT9 (peptide)
chain: FRCEICGAHFTQKGNLLRHIKL
B5: 46L_47D_49E_50I_52G_53F_54N_55C_67L_, Q9UKT9 (peptide)
chain: LDCEICGFNCTQKGNLLRHIKL
B6: 46F_47A_49E_50V_52G_53A_54A_55F_67L_, Q9UKT9 (peptide)
chain: FACEVCGAAFTQKGNLLRHIKL
B7: 46F_47R_49E_50V_52G_53A_54A_55F_67L_, Q9UKT9 (peptide)
chain: FRCEVCGAAFTQKGNLLRHIKL
B8: 46F_47V_49E_50V_52G_53A_54A_55F_67L_, Q9UKT9 (peptide)
chain: FVCEVCGAAFTQKGNLLRHIKL
B9: 46F_47L_49E_50V_52G_53A_54A_55F_67L_, Q9UKT9 (peptide)
chain: FLCEVCGAAFTQKGNLLRHIKL
B10: 46F_47F_49P_50V_52G_53A_54A_55F_67L_, Q9UKT9 (peptide)
chain: FFCPVCGAAFTQKGNLLRHIKL
B11: 46F_47F_49E_50V_52G_53A_54A_55F_67L_, Q9UKT9 (peptide)
chain: FFCEVCGAAFTQKGNLLRHIKL
B12: 46F_47I_49E_50V_52G_53A_54A_55F_67L_, Q9UKT9 (peptide)
chain: FICEVCGAAFTQKGNLLRHIKL
B13: 46F_47E_49E_50V_52G_53A_54A_55F_67L_, Q9UKT9 (peptide)
chain: FECEVCGAAFTQKGNLLRHIKL
B14: 46F_47I_49N_50V_52G_53A_54Q_55F_67L_, Q9UKT9 (peptide)
chain: FICNVCGAQFTQKGNLLRHIKL
B15: 46F_47W_49E_50Q_52G_53A_54I_55F_67L_, Q9UKT9 (peptide)
chain: FWCEQCGAIFTQKGNLLRHIKL
B16: 46F_47V_49E_50V_52G_53A_54I_55F_67L_, Q9UKT9 (peptide)
chain: FVCEVCGAIFTQKGNLLRHIKL
B17: 46F_47Q_49E_50V_52G_53A_54I_55F_67L_, Q9UKT9 (peptide)
chain: FQCEVCGAIFTQKGNLLRHIKL
B18: 46F_47I_49E_50V_52G_53A_54I_55F_67L_, Q9UKT9 (peptide)
chain: FICEVCGAIFTQKGNLLRHIKL
B19: 46F_47R_49E_50V_52G_53A_54I_55F_67L_, Q9UKT9 (peptide)
chain: FRCEVCGAIFTQKGNLLRHIKL

Target: T1, CRBN, Q96SW2
Test: log2 fold change of degron read counts, EGFP-low vs EGFP+ sorted cells (limma voom), compound-induced degradation; higher = more compound-induced degradation of the degron-EGFP fusion; degrons are variants of IKZF1/3 zinc finger 2; compound dose not given here
Conditions: Jurkat, 18 h
Protocol: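 Pooled library of 8380 IKZF3 ZF2 degron mutants (positions 146-167 varied within the IKZF3 130-189 degron; only the varied core is printed, flanks not printed) fused to EGFP with IRES-mCherry, lentivirally expressed in Jurkat cells. mCherry+ cells were treated with one IMiD compound for 18 h (dose not stated) and FACS-sorted into EGFP-low and EGFP+ populations. Degron sequences were counted by NGS, and log2FC (EGFP-low vs EGFP+) was estimated by limma voom over 3 biological replicates.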

[1] = compound: compound 19 (5-tert-butyl-thalidomide)
[2] = compound: compound 22 (5-morpholino-thalidomide)
[3] = compound: compound 33 (diphenyl IMiD analogue)
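Also: pooled lentiviral library of zinc finger degron-EGFP fusions in mCherry-positive Jurkat cells, FACS-sorted after compound exposure, with degron abundance counted by next-generation sequencing.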

Sequence	log2 fold change of degron read counts [1]	log2 fold change of degron read counts [2]	log2 fold change of degron read counts [3]	log2 fold change of degron read counts (compound: thalidomide)
B1	-0.789	1.19	-0.11	0.879
B2	-3.05	-3.86	-3.38	-2.52
B3	-2.06	-2.22	-1.25	-1.25
B4	-0.542	-0.83	0.979	0.735
B5	-1.97	-2.54	-2.01	-1.74
B6	3.64	2.99	1.02	1.31
B7	2.61	2.62	2.86	2.62
B8	1.64	3.28	2.3	3.36
B9	1.91	0.166	1.52	1.55
B10	2.88	2.91	2.41	1.09
B11	3.47	3.39	2.35	1.61
B12	0.0772	3	2.31	3.04
B13	2.56	-0.651	1.75	2.51
B14	-1.95	0.393	2	0.761
B15	-0.201	0.552	0.154	-1.07
B16	-1.03	-0.779	1.43	1.47
B17	-1.13	3.07	2.65	3.7
B18	-1.14	0.0357	2.04	1.14
B19	-1.36	-1.29	0.815	1.07
